Structures can show the parent of a compound that is named as a salt.
The compounds below were run on HeLa (assay: nuclear count per well, robust Z-score vs DMSO; higher = more cells (less toxicity)). Conditions: 10 µM; 6 h.
For CCC(C)[C@H](NC(=O)[C@H](CCCCN)NC(=O)[C@H](CCCCN)NC(=O)[C@H](C)NC(=O)[C@H](CC(C)C)NC(=O)[C@H](C)NC(=O)[C@H](C)NC(=O)[C@H](CC(C)C)NC(=O)[C@H](C)NC(=O)[C@H](CCCCN)NC(=O)[C@H](CC(C)C)NC(=O)[C@H](CC(N)=O)NC(=O)[C@@H](N)[C@@H](C)CC)C(=O)N[C@@H](CC(C)C)C(N)=O (stereo not given in full) [Mastoparan], the “nuclear count per well” value was 0.543. In the case of Cc1nnc(NS(=O)(=O)c2ccc(N)cc2)s1 [Sulfamethizole], the “nuclear count per well” value is reported as 0.495. With CCC(=O)NCC[C@@H]1CCc2ccc3c(c21)CCO3 [Ramelteon] the “nuclear count per well” value was -0.354. With Nc1ccn([C@H]2CC[C@@H](CO)O2)c(=O)n1 [Zalcitabine] the “nuclear count per well” value was -0.556. With CC1=C(C)C(=O)C(CCCCC#CCCCC#CCO)=C(C)C1=O the “nuclear count per well” value was -1.15.

Each compound was assayed on HeLa (assay: MALAT1 nuclear FISH intensity, robust Z-score vs DMSO; higher = more nuclear MALAT1 lncRNA, active = -3 or less). Conditions: 10 µM; 6 h.
With O=c1c(O)c(-c2ccc(O)c(O)c2)oc2cc(O)cc(O)c12 the “MALAT1 nuclear FISH intensity” value was -0.883 (inactive). In the case of CCc1nc(N)nc(N)c1-c1ccc(Cl)cc1 [Pyrimethamine], the “MALAT1 nuclear FISH intensity” value is reported as -0.304 (inactive). O=C(O)CCCCCCCC(=O)O [Azelaic Acid] was tested, and the “MALAT1 nuclear FISH intensity” value was 0.381 (inactive). With Cc1cccc(Nc2ccccc2C(=O)O)c1C [Mefenamic Acid] the “MALAT1 nuclear FISH intensity” value was 0.551 (inactive). With CN(C)CCCN1c2ccccc2Sc2ccc(Cl)cc21 [Chlorpromazine hydrochloride] the “MALAT1 nuclear FISH intensity” value was 0.447 (inactive). For COc1ccc(O)cc1 [Mequinol], the “MALAT1 nuclear FISH intensity” value was -0.158 (inactive). COC1=C2C[C@@H](C)C[C@H](OC)[C@H](O)[C@@H](C)/C=C(\C)[C@H](OC(N)=O)[C@@H](OC)/C=C\C=C(/C)C(=O)NC(=CC1=O)C2=O [Geldanamycin] was tested, and the “MALAT1 nuclear FISH intensity” value was 0.254 (inactive). CC#C[C@]1(O)CC[C@H]2[C@@H]3CCC4=CC(=O)CCC4=C3[C@@H](c3ccc(N(C)C)cc3)C[C@@]21C [Mifepristone] was tested, and the “MALAT1 nuclear FISH intensity” value was -2.25 (inactive). CC1=C(/C=C/C(C)=C/C=C/C(C)=C/C(=O)O)C(C)(C)CCC1 [Tretinoin] was tested, and the “MALAT1 nuclear FISH intensity” value was -0.633 (inactive). With COC(=O)c1ccc(O)cc1 [Methylparaben] the “MALAT1 nuclear FISH intensity” value was -0.359 (inactive). Cn1cc(C2=C(c3cn(CCCSC(=N)N)c4ccccc34)C(=O)NC2=O)c2ccccc21 [Ro 31-8220 methanesulfonate salt] was tested, and the “MALAT1 nuclear FISH intensity” value was -2.38 (inactive). CNC(=O)[C@H]1O[C@@H](n2cnc3c(NCc4cccc(I)c4)ncnc32)[C@H](O)[C@@H]1O was tested, and the “MALAT1 nuclear FISH intensity” value was 2.19 (inactive). With CN(C)CCN(Cc1cccs1)c1ccccn1 the “MALAT1 nuclear FISH intensity” value was -0.51 (inactive). For CO[C@H]1C[C@@H]2CC[C@@H](C)[C@@](O)(O2)C(=O)C(=O)N2CCCC[C@H]2C(=O)O[C@H]([C@H](C)C[C@@H]2CC[C@@H](OC(=O)C(C)(CO)CO)[C@H](OC)C2)CC(=O)[C@H](C)/C=C(\C)[C@@H](O)[C@@H](OC)C(=O)[C@H](C)C[C@H](C)/C=C/C=C/C=C/1C [Temsirolimus], the “MALAT1 nuclear FISH intensity” value was 1.29 (inactive). For OCCn1cc(-c2ccc3c(c2)CC/C3=N\O)c(-c2ccncc2)n1, the “MALAT1 nuclear FISH intensity” value was 1.29 (inactive). With CC(=O)N[C@H]1[C@H]([C@H](O)[C@H](O)CO)OC(C(=O)O)=C[C@@H]1NC(=N)N [Zanamivir] the “MALAT1 nuclear FISH intensity” value was 0.223 (inactive). In the case of NC(N)=Nc1nc(CSCC/C(N)=N/S(N)(=O)=O)cs1 [Famotidine], the “MALAT1 nuclear FISH intensity” value is reported as -0.447 (inactive). In the case of c1cnc2cc3c(cc2n1)[C@@H]1CNC[C@H]3C1 [Varenicline Tartrate], the “MALAT1 nuclear FISH intensity” value is reported as 0.129 (inactive). For COC(=O)Nc1nc2cc(C(=O)c3ccccc3)ccc2[nH]1 [Mebendazole], the “MALAT1 nuclear FISH intensity” value was -1.33 (inactive). CCCNC(=O)NS(=O)(=O)c1ccc(Cl)cc1 [Chlorpropamide] was tested, and the “MALAT1 nuclear FISH intensity” value was -0.224 (inactive). Cn1c(=O)c2nc[nH]c2n(C)c1=O [Theophylline] was tested, and the “MALAT1 nuclear FISH intensity” value was 0.255 (inactive). With O=C1CCc2cc(OCCCCc3nnnn3C3CCCCC3)ccc2N1 [Cilostazol] the “MALAT1 nuclear FISH intensity” value was -0.676 (inactive). For CCCCCCCCCCCCCCC[C@@H](O)[C@H](CO)NC(=O)CCCCCCC [C8 Dihydroceramide], the “MALAT1 nuclear FISH intensity” value was -0.032 (inactive). C[C@H](CCC(=O)O)[C@H]1CC[C@H]2[C@@H]3CC[C@@H]4C[C@H](O)CC[C@]4(C)[C@H]3CC[C@]12C [Lithocholic acid] was tested, and the “MALAT1 nuclear FISH intensity” value was -0.045 (inactive). COc1ccc(-c2ccc3c(N4CCOC[C@@H]4C)nc(N4CCOC[C@@H]4C)nc3n2)cc1CO was tested, and the “MALAT1 nuclear FISH intensity” value was 0.787 (inactive). CCCCCCCCCC(=O)OCC(CO)OC(=O)CCCCCCCCC (stereo not given) [1,2-Didecanoyl-glycerol (10:0)] was tested, and the “MALAT1 nuclear FISH intensity” value was -0.0635 (inactive). CS(=O)(=O)Nc1ccc([N+](=O)[O-])cc1Oc1ccccc1 [Nimesulide] was tested, and the “MALAT1 nuclear FISH intensity” value was -0.731 (inactive). For CN(C)CCOC(c1ccccc1)c1ccccc1, the “MALAT1 nuclear FISH intensity” value was -0.464 (inactive). OC[C@@H](O)[C@H](O)[C@@H](O)CO [Xylitol] was tested, and the “MALAT1 nuclear FISH intensity” value was -0.295 (inactive). CC(=O)O[C@H]1C[C@@]2(C)[C@@H](C[C@@H](O)[C@H]3[C@@]4(C)CC[C@@H](O)[C@@H](C)[C@@H]4CC[C@@]32C)/C1=C(\CCC=C(C)C)C(=O)O [Fucidin] was tested, and the “MALAT1 nuclear FISH intensity” value was -0.351 (inactive). O=C(/C=C/c1cccnc1)NCCCCC1CCN(C(=O)c2ccccc2)CC1 was tested, and the “MALAT1 nuclear FISH intensity” value was 0.0421 (inactive). For C[C@]12CC[C@@H]3c4ccc(O)cc4CC[C@H]3[C@@H]1CC[C@@H]2O, the “MALAT1 nuclear FISH intensity” value was -0.858 (inactive). CO/N=C(\C(=O)N[C@@H]1C(=O)N2C(C(=O)OC(C)OC(C)=O)=C(COC(N)=O)CS[C@H]12)c1ccco1 (stereo not given in full) [Cefuroxime Axetil] was tested, and the “MALAT1 nuclear FISH intensity” value was 0.223 (inactive). In the case of CCCc1nc(C)c2c(=O)nc(-c3cc(S(=O)(=O)N4CCN(CC)CC4)ccc3OCC)[nH]n12 [Vardenafil], the “MALAT1 nuclear FISH intensity” value is reported as -1.12 (inactive). For Cn1c(=O)c2[nH]cnc2n(C)c1=O [Aminophylline], the “MALAT1 nuclear FISH intensity” value was 0.535 (inactive). For CCC(C)[C@H](NC(=O)[C@H](CCCCN)NC(=O)[C@H](CCCCN)NC(=O)[C@H](C)NC(=O)[C@H](CC(C)C)NC(=O)[C@H](C)NC(=O)[C@H](C)NC(=O)[C@H](CC(C)C)NC(=O)[C@H](C)NC(=O)[C@H](CCCCN)NC(=O)[C@H](CC(C)C)NC(=O)[C@H](CC(N)=O)NC(=O)[C@@H](N)[C@@H](C)CC)C(=O)N[C@@H](CC(C)C)C(N)=O (stereo not given in full) [Mastoparan], the “MALAT1 nuclear FISH intensity” value was -2.49 (inactive). Cc1nnc(NS(=O)(=O)c2ccc(N)cc2)s1 [Sulfamethizole] was tested, and the “MALAT1 nuclear FISH intensity” value was -1.47 (inactive). In the case of CCC(=O)NCC[C@@H]1CCc2ccc3c(c21)CCO3 [Ramelteon], the “MALAT1 nuclear FISH intensity” value is reported as -1.04 (inactive). For Nc1ccn([C@H]2CC[C@@H](CO)O2)c(=O)n1 [Zalcitabine], the “MALAT1 nuclear FISH intensity” value was 0.00319 (inactive). In the case of CC1=C(C)C(=O)C(CCCCC#CCCCC#CCO)=C(C)C1=O, the “MALAT1 nuclear FISH intensity” value is reported as 0.146 (inactive).

Source: the supplement of paper PMC9844399
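For MALAT1 nuclear FISH intensity, robust Z-score vs DMSO in this document: High-content confocal imaging of branched-DNA amplified FISH in 384-well plates, Hoechst-defined nuclei, score is well value minus plate DMSO median over DMSO robust SD, four wells per compound.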
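For nuclear count per well, robust Z-score vs DMSO in this document: Hoechst-stained nuclei counted by automated confocal imaging of four fields per well in 384-well plates, with the robust Z-score based on the per-plate DMSO median and robust SD.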
